RAM network inh: yeast RAM network inhibition; S. cerevisiae dse1pr::URA3 reporter, 5-FOA growth OD615, 2 d; analog-sensitive cbk1-as2 kinase mutant strain; inhibition, % at 50 µM; 190,000 tested, 1.8% active; AID 868;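 active = inhibition above a set limit, 3 SD over mean compound inhibition, cut at about 8.4% in these data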;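 also: inhibition rescues growth on 5-FOA so higher OD means more RAM inhibition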
WT yeast gro inh: growth inhibition of WT yeast, mitochondrial fusion screen | mitochondrial fusion phenotypic screen, WT strain | inhibition, % at 10 µM | AID 1362 | 190,000 tested, 2.1% active; in the data active = inhibition above about 58%; tested in S. cerevisiae
CHOP inh: CHOP inhibition in unfolded protein response; CHO-K1 CHOP-promoter luciferase, tunicamycin-induced, 15-18 h; inhibition, % at 10 µM; 220,000 tested, 3.8% active; AID 2732;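 active = compounds that reduced the stress-induced luciferase reporter signal by more than about 70% of percent inhibition, limit read from the data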
Lmaj promast: reduces viability of Leishmania major promastigotes. 200,000 tested, 9% active. resazurin fluorescence viability. inhibition, % at 10 µM. AID 1063; in the data active = inhibition above about 50%;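 also: promastigotes grown with compound for 44 hours at 28 °C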
Large screens that a line does not name were inactive. An excerpt weighted towards active compounds, which were near 13% of everything screened.

Cc1ccc(-n2cc(C(=O)c3ccc4ccccc4c3O)cn2)cc1	RAM network inh 8.5
COc1ccc2c(c1)CCCC21SC(NC(C)=O)=NN1C(C)=O (centres undefined)	none
Cn1cccc1/C=C(\C#N)C(N)=S	none (no result: RAM network inh, WT yeast gro inh, Lmaj promast)
COc1ccc(S(=O)(=O)N(C)C)cc1NC(=O)CSc1nncs1	none
CCOc1ccc(C(=O)NC(=S)Nc2ccc(N3CCCCC3)cc2)cc1[N+](=O)[O-]	Lmaj promast 99.3
O=C(O)CSCC(=O)N1CCN(S(=O)(=O)c2cc(Cl)cc(Cl)c2)CC1	none (no result: RAM network inh, WT yeast gro inh, Lmaj promast)
COc1ccccc1NC(=S)N1CCn2cccc2C1c1cccnc1 (centres undefined)	Lmaj promast 77.6
Cc1ccc(OCC(=O)Nc2ccc3c4c(cccc24)CC3)c(C)c1	CHOP inh 82
COC(=O)CCC/C=C1\SC[C@@H](NC(=O)c2ccccc2)C1NC(C)=O (some centres undefined)	none
CCN1/C(=C/c2ccc3ccccc3[n+]2CC)C=Cc2ccccc21	WT yeast gro inh 83, Lmaj promast 101 (no result: CHOP inh)
CC(C)C(C(=O)N1CCN(C(=O)OC(C)(C)C)CC1)n1cc(-c2cn([C@@H](C)C(=O)N3CCN(C(=O)OC(C)(C)C)CC3)nn2)nn1 (some centres undefined)	none (no result: RAM network inh, WT yeast gro inh, Lmaj promast)
COc1ccc(N2C(=O)CC(Sc3ncn[nH]3)C2=O)c(OC)c1 (centres undefined)	CHOP inh 91
CCc1cc2c(-c3ccccc3)cc(=O)oc2cc1OC(=O)c1cccs1	CHOP inh 70.4
CCC(=O)N(Cc1ccco1)c1nc(-c2cc(OC)ccc2OC)cs1	CHOP inh 75
COC(=O)[C@@]1(Cc2ccc(F)cc2)[C@H]2c3cc(C(=O)N4CCCC4)n(CCc4ccccn4)c3C[C@H]2CN1C(=O)c1ccccc1	Lmaj promast 99
Cc1cccc(NC(=O)C2CCN(S(=O)(=O)c3c(C)noc3/C=C/c3ccco3)CC2)n1	Lmaj promast 99
O=C(NC1=NCCS1)c1cc(-c2ccc(F)cc2)nc2ccccc12	none
COc1ccccc1N(C)S(=O)(=O)c1ccc(C(=O)NCC(C)C)cc1	Lmaj promast 93 (no result: WT yeast gro inh)
CCCCNC(=S)N1CCN(Cc2ccc3c(c2)OCO3)CC1	Lmaj promast 75
Clc1ccc(SCCCCn2cncn2)cc1	none
S=C(NC1CCCCC1)N1CCN(C2CCCCC2)CC1	Lmaj promast 91
OCC1(Cc2ccccc2)CCN(CCCC2CCCC2)CC1	Lmaj promast 96
CCCCCc1cc(=O)[nH]c(=S)[nH]1	none (no result: RAM network inh, WT yeast gro inh, Lmaj promast)
CCCCNCCOCCSc1ccc(Cl)cc1	Lmaj promast 98.5
O=C1Cc2ccccc2C(=O)N1OCc1ccc(Cl)cc1Cl	none
Nc1nnc(CCS(=O)(=O)c2ccc(Br)cc2)s1	none
Cc1ccc(-n2cccn2)c(CN2CCCC(C(=O)c3sccc3C)C2)c1 (centres undefined)	Lmaj promast 87
CCCCCCc1cc2cc(C(=O)OCC)c(=O)oc2cc1O	none (no result: RAM network inh, WT yeast gro inh, Lmaj promast)
CCN(CC)CCn1c(SCC(=O)NCc2ccco2)nc2c(sc3ccccc32)c1=O	none
CCOC(=O)C1CCCN(Cc2nc(Cc3ccccc3Cl)no2)C1 (centres undefined)	none
COc1ccc(CCC(C)Nc2ccccc2F)cc1 (centres undefined)	none
CCN(CC)CCOC(=O)C(c1ccccc1)c1ccccc1	none
COc1c(Cl)cc(Br)c(OC)c1C(=O)NC(=O)Nc1nc(C)cc(C)n1	none (no result: RAM network inh, WT yeast gro inh, Lmaj promast)
O=C(N=NC(=O)c1ccc2c(O)n(CC3CCCO3)c(O)c2c1)c1cccnc1 (centres undefined)	none (no result: RAM network inh, WT yeast gro inh, Lmaj promast)
COCCn1c(N)c(C(=S)NC(=O)c2cccs2)c(=O)[nH]c1=O	none (no result: RAM network inh, WT yeast gro inh, Lmaj promast)
O=S1(=O)C=CC(c2ccccc2)C1 (centres undefined)	none (no result: RAM network inh, WT yeast gro inh, Lmaj promast)
Cc1nn(CC(=O)NCc2ccc(-n3cccn3)cc2)c(C)c1[N+](=O)[O-]	none
CN1CCc2nc3sc(C(=O)C45CC6CC(CC(C6)C4)C5)c(N)c3cc2C1	Lmaj promast 95.8
COc1ccc(NS(=O)(=O)c2cc(NC(=O)C3CC3)ccc2N2CCCCC2)cc1	Lmaj promast 55.8
COCCN(C(=S)Nc1c(C)cc(C)cc1C)C(C)c1cccnc1 (centres undefined)	Lmaj promast 89
O=C(CN1CCN(CCN2C(=O)c3cccc4cccc(c34)C2=O)CC1)c1ccc(Cl)cc1	Lmaj promast 87
COc1ccc(NS(=O)(=O)c2cc(C(=O)O)ccc2C)cc1	WT yeast gro inh 58.6
Cc1nc2ccccc2c(=O)n1NC(=O)c1ccccc1Cl	WT yeast gro inh 74
COC(=O)C(C(=O)OC)C(C[N+](=O)[O-])c1ccc(OC)c(OC)c1 (centres undefined)	Lmaj promast 99.9
COc1ccc(C(=O)OCC(=O)NCc2ccccc2)c(OC)c1OC	none
CCC(C)(C)NC(=O)c1ccc(S(=O)(=O)N(C)c2ccccc2OC)cc1	none
CC(C)Cn1c(N)c(C(=O)COC(=O)c2cc(-c3ccco3)nc3ccccc23)c(=O)n(C)c1=O	Lmaj promast 76.7
C=CCc1ccc(OCCCCN2CC(C)CC(C)C2)c(OC)c1 (centres undefined)	Lmaj promast 96.1
COc1ccc(-c2cc3nc(C)c(CCC(=O)NCc4ccco4)c(C)n3n2)c(OC)c1	none
O=C1c2ccccc2C(=O)N1CC#CCN1CCN(C(c2ccccc2)c2ccccc2)CC1	WT yeast gro inh 68
O=S(=O)(Nc1nc2ccccc2nc1Nc1ccc(N2CCOCC2)cc1)c1cc(Cl)ccc1Cl	CHOP inh 74
Cc1ccc(O)c(-c2cc(C(F)(F)C(F)F)nc(-c3ccccc3)n2)c1	RAM network inh 9.6
Clc1ccccc1CSc1nnc(/C=C/c2ccccc2)o1	none
Cc1ccc(S(=O)(=O)CCc2nnc(NC(=O)c3ccccn3)s2)cc1	Lmaj promast 82
Cc1ccc(S(=O)(=O)Nc2ccc(O)c3ncccc23)cc1	CHOP inh 73, Lmaj promast 99
COc1ccc(COc2ccccc2C(=O)NCc2ccccc2)cc1F	none
CCOC(=O)c1c(NC(=O)CSc2nnc(-c3cccnc3)n2Cc2ccco2)sc(C)c1C	Lmaj promast 53
C(=N\Nc1nc2ccccc2[nH]1)/c1cccc2nccnc12	CHOP inh 70.7 (no result: RAM network inh, WT yeast gro inh, Lmaj promast)
CCCCn1c(=NC(=O)c2ccco2)c(C(=O)OCC)cc2c(=O)n3ccccc3nc21	Lmaj promast 50.8
CCOC(=O)C1CCC(CNCc2ccccc2C)CC1 (centres undefined)	Lmaj promast 95.1
Cn1cc(Cl)c(C(=O)Nc2cnn(Cc3ccc(F)cc3)c2)n1	Lmaj promast 98.6
CCCCC(=O)NC(NC(=S)N1CCCCCC1)C(Cl)(Cl)Cl (centres undefined)	none
Cc1ccc(-n2c(=O)c3c4c(sc3n3c(C)nnc23)COC(C(C)C)C4)cc1 (centres undefined)	none (no result: RAM network inh, WT yeast gro inh, CHOP inh)
CN1C(=O)C(/C(N)=N/NC(=O)c2ccccc2)C2CC1(C)Oc1ccccc12 (centres undefined)	none
O=C(Nc1nc2ccccc2[nH]1)c1ccc(Br)o1	none
COc1ccc(-c2n(CC(=O)OC3CC(C)CCC3C(C)C)c3ccccc3[n+]2C)cc1 (centres undefined)	CHOP inh 87, Lmaj promast 101
Cc1noc(C)c1COC(=O)[C@H](C)NS(=O)(=O)c1ccc(Cl)c(Cl)c1	Lmaj promast 73
COC(=O)N/N=C(\CCC(=O)O)c1cccs1	none (no result: RAM network inh, WT yeast gro inh, Lmaj promast)
Cc1cccc(N)c1-c1c(C)cccc1N	none
Cc1ccc(C)c(-n2nnnc2SCC(=O)NCCC2=CCCCC2)c1	CHOP inh 86
Cc1ccc(N(C(=O)CCC(=O)Nc2cc(C)on2)C(C(=O)NC2CCCC2)c2cccs2)cc1 (centres undefined)	Lmaj promast 54.0
